From article PMC9911399, “Two distinct binding modes provide the RNA-binding protein RbFox with extraordinary sequence specificity”
Residue numbers refer to the chain shown, from its start. Over roughly 16,000 sequences, “ka relative to ugcaugu” has its median near 0.096; the highest 2% begin near 0.35. Shown is part of a subset that was picked to be rich in the highest values.

T1: RBFOX1 RRM RbFoxmut (Fox-RRM*) (Homo sapiens, UniProt Q9NWB1 109-208, R118D;E147R;N151S;E152T)
T1 sequence: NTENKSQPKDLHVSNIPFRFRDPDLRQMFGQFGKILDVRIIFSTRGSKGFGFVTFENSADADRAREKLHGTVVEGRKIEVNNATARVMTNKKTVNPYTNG

B1: GCGCGAC (DNA:RNA)
RNA: GGGAGACCGGAAUUCAGAUUGUCCGCGCGACUUAAAUCCCGUCGUAGCCACCA
DNA 1: CAATCTGAATTCCGGTCTCCC
DNA 2: TGGTGGCTACGACGGGATT
B2: UUAAGCC (DNA:RNA)
RNA: B1 RNA with G25U, C26U, G27A, C28A, A30C
DNA 1: CAATCTGAATTCCGGTCTCCC
DNA 2: TGGTGGCTACGACGGGATT
B3: CCCGAUC (DNA:RNA)
RNA: B1 RNA with G25C, G27C, C28G, G29A, A30U
DNA 1: CAATCTGAATTCCGGTCTCCC
DNA 2: TGGTGGCTACGACGGGATT
B4: CUUCGGU (DNA:RNA)
RNA: B1 RNA with G25C, C26U, G27U, A30G, C31U
DNA 1: CAATCTGAATTCCGGTCTCCC
DNA 2: TGGTGGCTACGACGGGATT
B5: AAGGCAA (DNA:RNA)
RNA: B1 RNA with G25A, C26A, C28G, G29C, C31A
DNA 1: CAATCTGAATTCCGGTCTCCC
DNA 2: TGGTGGCTACGACGGGATT
B6: UGAAUGA (DNA:RNA)
RNA: GGGAGACCGGAAUUCAGAUUGUCCUGAAUGAUUAAAUCCCGUCGUAGCCACCA
DNA 1: CAATCTGAATTCCGGTCTCCC
DNA 2: TGGTGGCTACGACGGGATT
B7: UGAUUGA (DNA:RNA)
RNA: B6 RNA with A28U
DNA 1: CAATCTGAATTCCGGTCTCCC
DNA 2: TGGTGGCTACGACGGGATT
B8: UGAUGAA (DNA:RNA)
RNA: B6 RNA with A28U, U29G, G30A
DNA 1: CAATCTGAATTCCGGTCTCCC
DNA 2: TGGTGGCTACGACGGGATT
B9: AAAAUGC (DNA:RNA)
RNA: B6 RNA with U25A, G26A, A31C
DNA 1: CAATCTGAATTCCGGTCTCCC
DNA 2: TGGTGGCTACGACGGGATT
B10: AGAUUGC (DNA:RNA)
RNA: B6 RNA with U25A, A28U, A31C
DNA 1: CAATCTGAATTCCGGTCTCCC
DNA 2: TGGTGGCTACGACGGGATT
B11: AGAAUGC (DNA:RNA)
RNA: B6 RNA with U25A, A31C
DNA 1: CAATCTGAATTCCGGTCTCCC
DNA 2: TGGTGGCTACGACGGGATT

target: T1, RBFOX1 RRM RbFoxmut (Fox-RRM*); assay: EMSA; HiTS-Eq, 1 nM pool, 10 min; buffer printed only for the single-RNA assays: 10 mM Tris pH 7.5, 150 mM NaCl, 3.4 mM EDTA, 0.001% NP-40, 30 C; settings: tags: His6 N-terminal (pET28a); label: 5' 32P
Procedure, shortened: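 Purified wild-type or mutant RbFox RRM at increasing concentrations was equilibrated with 1 nM of 5′-radiolabelled RNA carrying 7 randomized nucleotides for 10 min in 50 µL. Unbound RNA was separated by 8% native PAGE and sequenced. Relative association constants came from read-count changes of each RNA species compared with the control reaction, normalised to the cognate motif.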

Point of comparison: B9, binding signal 0.0633 KA relative to UGCAUGU. Against it:
- B1 — higher, 0.0897 KA relative to UGCAUGU
- B2 — higher, 0.106 KA relative to UGCAUGU
- B3 — lower, 0.0576 KA relative to UGCAUGU
- B4 — higher, 0.095 KA relative to UGCAUGU
- B5 — lower, 0.061 KA relative to UGCAUGU
- B6 — higher, 0.46 KA relative to UGCAUGU
- B7 — higher, 0.209 KA relative to UGCAUGU
- B8 — higher, 0.122 KA relative to UGCAUGU
- B10 — higher, 0.14 KA relative to UGCAUGU
- B11 — higher, 0.408 KA relative to UGCAUGU
